Laboratory results published in PubChem BioAssay.

Target: Voltage-gated potassium channel subunit beta-2 (Rattus norvegicus) (UniProt P62483)
Assay: KvBeta positive modulators, primary screen, biochemical, NADPH fluorescence (AID 623);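 also: fluorescence intensity change per second fitted from 20 to 320 s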
Conditions: Recombinant KvBeta, NADPH fluorescence decrease slope, 10 min; at 10 µM; active compounds read low;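 active = NADPH fluorescence slope more negative than the mean of all samples by about 3 SD, 99.7% confidence; inactive = the rest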

Sequence of Voltage-gated potassium channel subunit beta-2 (Rattus norvegicus) (P62483 whole entry, looked up): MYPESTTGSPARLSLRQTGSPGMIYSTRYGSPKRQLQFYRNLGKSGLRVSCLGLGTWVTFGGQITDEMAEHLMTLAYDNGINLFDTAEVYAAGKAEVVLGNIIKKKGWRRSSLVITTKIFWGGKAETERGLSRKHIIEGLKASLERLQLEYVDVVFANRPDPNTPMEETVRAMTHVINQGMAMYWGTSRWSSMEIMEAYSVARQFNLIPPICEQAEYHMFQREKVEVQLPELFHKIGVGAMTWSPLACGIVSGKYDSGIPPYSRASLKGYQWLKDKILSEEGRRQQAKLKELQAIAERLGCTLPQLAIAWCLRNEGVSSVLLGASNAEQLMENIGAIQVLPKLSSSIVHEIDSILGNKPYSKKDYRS

NADPH fluorescence slope, inactive:
COc1ccc(C)cc1NC(=O)CN1CCN(S(=O)(=O)c2ccc(Cl)cc2)CC1 -3e-05
COc1cccc(C(=O)Nc2c(C(N)=O)oc3ccccc23)c1 -4.8e-05
O=C(CC(Cc1ccccc1)C(=O)O)NCCc1ccc2c(c1)OCO2 (stereo not given) -3.2e-05
CC(=O)c1cccc(NC(=O)CCNS(=O)(=O)c2cccc3nsnc23)c1 -3e-05
COc1ccc(-n2c(=O)cc(N3CCN(Cc4ccccc4)CC3)[nH]c2=O)cc1 1.9e-05
Cc1cc(N2C(=O)C(O)=C(C(=O)c3ccc(C)o3)C2c2cccs2)no1 (stereo not given) -1.8e-05
COC(=O)C1=C(C)NC(C)=C(C(=O)OC)C1C(=O)OC1CCCCC1=O (stereo not given) -3.3e-06
O=C(Cc1cccs1)Nc1ccccc1NC(=O)Cc1cccs1 -7.6e-05
CCOC(=O)c1cc2c(=O)n3ccccc3nc2n(CCCOC)c1=NC(=O)C(C)(C)C 7.9e-06
CCOC(=O)c1cc(-c2ccco2)nc2c1c(C)nn2CCC#N 2.1e-05
Cc1cc(C)c(C#N)c(SCC(=O)Nc2ccc(S(=O)(=O)Nc3onc(C)c3C)cc2)n1 1.9e-05
O=c1c2nnn(Cc3ccc(Cl)cc3)c2ncn1Cc1ccc(F)cc1 -6.1e-05
Cc1ccc2c(c1)CCCN2C(=O)C1CCCO1 (stereo not given) -4e-05
CC1(C)NC(=O)N(CC(O)COc2ccc(-c3ccccc3)cc2)C1=O (stereo not given) -6.5e-05
CS(=O)(=O)NCc1nnc(SCC(=O)NC2CCCCC2)n1-c1ccc(F)cc1 -5.9e-05
